This passage reports Potency results from PubChem BioAssay (NCATS).

A short description of test [1]: Quantitative High-Throughput drug screen in 47 multiple myeloma cell lines against the NCATS MIPE library collection: U266_ATCC cell viability assay (AID 1919864). Also: nearly all actives have a fitted effect of over 35% in size. An outline of the steps:
(§1)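 500 cells/well; MIPE 4.0 drugs pin-transferred; 48 h, 37C, 5% CO2. CellTiter-Glo, 5 min RT, luminescence. Controls: DMSO 100%, media 0%.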

Test [2] in a line: Quantitative High-Throughput drug screen in 47 multiple myeloma cell lines against the NCATS MIPE library collection: XG6_PLB cell viability assay (AID 1919865). Also: nearly all actives have a fitted effect of over 40% in size. An outline of the steps:
as §1

The nature of test [3]: Quantitative High-Throughput drug screen in 47 multiple myeloma cell lines against the NCATS MIPE library collection: XG1_PLB cell viability assay (AID 1919866). Also: nearly all actives have a fitted effect of over 35% in size. The gist of the method:
as §1

Test [4] can be described thus: Quantitative High-Throughput drug screen in 47 multiple myeloma cell lines against the NCATS MIPE library collection: RPMI8226_ATCC cell viability assay (AID 1919871). Also: nearly all actives have a fitted effect of over 30% in size. The gist of the method:
as §1

Test [5] can be described thus: Quantitative High-Throughput drug screen in 47 multiple myeloma cell lines against the NCATS MIPE library collection: OPM2_DSMZ cell viability assay (AID 1919872). Also: nearly all actives have a fitted effect of over 30% in size. The gist of the method: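 Myeloma cell lines, 500 cells per well, exposed to MIPE 4.0 library compounds for 48 h at 37C, 5% CO2. Viability from ATP by CellTiter-Glo luminescence; normalised to DMSO (100%) and media-only (0%) wells.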

Test [6] can be described thus: Quantitative High-Throughput drug screen in 47 multiple myeloma cell lines against the NCATS MIPE library collection: KMS11_JCRBsus cell viability assay (AID 1919873). Also: nearly all actives have a fitted effect of over 50% in size. The gist of the method: as §1
A short description of test [7]: Quantitative High-Throughput drug screen in 47 multiple myeloma cell lines against the NCATS MIPE library collection: VP6_DJ cell viability assay (AID 1919867). Also: nearly all actives have a fitted effect of over 40% in size. The gist of the method:
as §1

Test [8] in a line: Quantitative High-Throughput drug screen in 47 multiple myeloma cell lines against the NCATS MIPE library collection: PE2_PLB cell viability assay (AID 1919869). Also: nearly all actives have a fitted effect of over 35% in size. The gist of the method: as §1
A short description of test [9]: Quantitative High-Throughput drug screen in 47 multiple myeloma cell lines against the NCATS MIPE library collection: PCM6_Riken cell viability assay (AID 1919870). Also: nearly all actives have a fitted effect of over 30% in size. An outline of the steps:
as §1

Test [10] in a line: Quantitative High-Throughput drug screen in 47 multiple myeloma cell lines against the NCATS MIPE library collection: UTMC2_PLB cell viability assay (AID 1919868). Also: nearly all actives have a fitted effect of over 55% in size. As to conditions: CellTiter-Glo ATP luminescence, 48 h; viability (% of DMSO control): at 45.8 µM (top of the series). An outline of the steps: as §1

Structures are written as SMILES. Results filed as inconclusive are left out. Unmarked numbers belong to inactive results. The source made the active and inactive calls. Calls follow the shape of the dose curve; as a rule, active = well fitted cell-killing curve with a large enough effect; inconclusive = small, poorly fitted or top-dose-only effect, or effect the other way; inactive = no such curve, though single readings can be large or run the other way.
Potency is read from the fitted curve at half-maximal effect.

Turning to `O=c1ccn([C@@H]2O[C@H](CO)[C@H](O)[C@@H]2F)c(=O)[nH]1`, the results for the Potency in [1], in test [2] and in test [3] were 5900 nM (active), 7430 nM (active) and 5900 nM (active), respectively. Also, the Potency result in test [4], in test [5] and in test [6] was “inactive” throughout.

On to `CCCCCCCCCCCCCCCC(=O)OC[C@@H](NC(=O)C(Cl)Cl)[C@H](O)c1ccc([N+](=O)[O-])cc1`, for which the Potency entry in test [1], in test [2], in test [7], in test [8], in [9] and in [5] was “inactive” in each case. Moreover, the Potency entry in [6] is “inactive”.

`Nc1ccn(C[C@@H](CO)OCP(=O)(O)O)c(=O)n1`: the Potency entry in test [1], in test [2], in [7] and in test [4] was “inactive” in each case.

For `COc1cc(C)c(C=CC(C)=CC=CC(C)=CC(=O)O)c(C)c1C`, the Potency result in test [1], in test [2], in test [3], in test [5] and in test [6] was “inactive” in each case. Besides, the Potency in test [4] was 1480 nM (active).

On to `Cc1ccccc1C(=O)Nc1ccc(C(=O)N2CCCC(O)c3cc(Cl)ccc32)c(C)c1` (stereo not drawn), for which the Potency entry in [1], in test [4], in [5] and in test [6] was “inactive” in each case. In addition, the Potency in test [3] is 14800 nM (active).

`COC(=O)C=CC(=O)OC`: the Potency in test [2] was 1320 nM (active); in test [3], 1320 nM (active); in [7] it was 2640 nM (active); in [10], 2350 nM (active); in test [8] it was 5260 nM (active); in test [9], 3320 nM (active). Besides, the Potency entry in test [4], in test [5] and in test [6] was “inactive” each time.

Consider `CCN(C(=O)c1c(O)c2c(Cl)cccc2n(C)c1=O)c1ccccc1`, for which the Potency result in test [1], in [3], in test [8], in test [9], in test [4] and in [5] was “inactive” in each case. The Potency result in test [6] is “inactive”.

Regarding `CC[C@]12C=CCN3CC[C@@]4(c5cc([C@@]6(C(=O)OC)C[C@H]7C[C@@H](C(C)(F)F)CN(Cc8c6[nH]c6ccccc86)C7)c(OC)cc5N(C)[C@H]4[C@@](O)(C(=O)OC)[C@H]1OC(C)=O)[C@@H]32`, the Potency in test [1] was 1660 nM (active); in test [9], 10.5 nM (active); in test [4] it was 166 nM (active); in test [5], 11.8 nM (active); in test [6], 2.6 nM (active).

As for `Cc1ccc([N+](=O)[O-])cc1S(=O)(=O)N(C)N=Cc1cnc2ccc(Br)cn12`, the Potency in test [1] was 20.9 nM (active); in [8], 7.4 nM (active); in test [4], 46.9 nM (active); in [5], 59 nM (active); in [6], 6.6 nM (active).

Consider `CC(C)(C)c1nc2c3cc[nH]c(=O)c3c3cc(F)ccc3c2[nH]1`, for which the Potency in [1] was 1870 nM (active); in test [3] it was 743 nM (active); in test [10], 187 nM (active); in [8], 833 nM (active); in [9], 743 nM (active); in test [4], 2960 nM (active). Moreover, the Potency in [5] was 1660 nM (active); in test [6], 662 nM (active).

With `C[C@]12CCC(=O)C=C1[C@@H]1CC1[C@H]1[C@H]3[C@@H]4C[C@H]4[C@@]4(CCC(=O)O4)[C@@]3(C)CC[C@H]12` (stereo partly drawn), the Potency entry in [1], in [7], in [8] and in [9] was “inactive” each time. Also, the Potency in test [4] is 18700 nM (active).

For `CC(C)N1[N]C(=C2C=c3cc(O)ccc3=N2)c2c(N)ncnc21`, the Potency in test [2] was 296 nM (active); in test [3], 93.5 nM (active); in test [7], 264 nM (active); in [10] it was 187 nM (active); in [8] it was 148 nM (active); in test [9], 1180 nM (active). Also, the Potency in [4] is 41.8 nM (active); in test [5] it was 235 nM (active); in test [6] it was 105 nM (active).

As to `CC(=O)[C@]1(O)Cc2c(O)c3c(c(O)c2[C@@H](O[C@H]2C[C@H](N)[C@@H](O)[C@H](C)O2)C1)C(=O)c1ccccc1C3=O`, the Potency in test [2] was 235 nM (active); in test [3], 166 nM (active); in test [7] it was 418 nM (active); in test [10], 37.2 nM (active); in [8], 132 nM (active); in test [9], 187 nM (active). The Potency in test [4] was 418 nM (active); in test [5] it was 662 nM (active); in test [6] it was 264 nM (active).

Regarding `CCN(CC)CCCCNc1ncc2c(n1)N(C)C(=O)N(c1c(Cl)c(OC)cc(OC)c1Cl)C2`, the Potency was 18700 nM (active) in [1]; 13200 nM (active) in [3]; 18700 nM (active) in [7]; 16600 nM (active) in test [9]; 14800 nM (active) in test [4]; 20900 nM (active) in test [6].

`C[C@@H](NCc1cc2ccccc2[nH]1)c1cccc2ccccc12`: the Potency entry in test [1], in test [7], in [9], in test [4], in [5] and in [6] was “inactive” in each case.

Turning to `O=C(O)[C@H](CC(=O)N1C[C@@H]2CCCC[C@H]2C1)Cc1ccccc1`, the Potency entry in test [1], in test [8], in [9], in test [5] and in test [6] was “inactive” throughout.

`CCCCCCCN(CC)CCCC(O)c1ccc(NS(C)(=O)=O)cc1` (stereo not drawn): the Potency entry in [1] and in test [4] was “inactive” each time. For the same molecule, in [3], the Potency was 18700 nM (active).

Consider `Cn1cc(C2=C(c3c4n(c5ccccc35)CCC(CN)C4)C(=O)NC2=O)c2ccccc21` (stereo not drawn), for which the Potency in test [1] is 16600 nM (active); in [3] it was 7430 nM (active); in test [7], 6620 nM (active); in test [8], 7430 nM (active); in test [9] it was 5260 nM (active); in test [4], 18700 nM (active). For the same molecule, the Potency in [5] is 18700 nM (active); in test [6], 7430 nM (active).

For the molecule `O=C1c2cccc(O)c2C(=O)c2c(O)cc(CO)cc21`, the Potency entry in test [1], in [3], in test [8], in test [9] and in test [6] was “inactive” throughout. For the same molecule, in test [4], the Potency is 16600 nM (active).

For the molecule `C[C@H]1O[C@H](O[C@H]2[C@H](O)[C@@H](O)[C@@H](O[C@H]3[C@H](O)[C@@H](O)C(O)O[C@H]3CO)O[C@H]2CO)[C@H](O)[C@@H](O)[C@H]1N[C@H]1C=C(CO)[C@@H](O)[C@H](O)[C@@H]1O` (stereo partly drawn), the Potency entry in test [2], in test [3], in test [7], in [10], in [8] and in [9] was “inactive” throughout. Also, the Potency result in test [4], in [5] and in [6] was “inactive” in each case.
